Data: PubChem BioAssay (EPA / NIEHS)
Several values for one entry are separate records, joined by “and”; a condition that tells them apart may be missing. Equal entries are not always repeated. Records with an inconclusive call do not appear. Activity calls are given as the source filed them. The calls were made as follows, unless noted: active = hit-call score of the fitted dose curve at least 0.9, where 1 is the maximum; inconclusive = response in the unintended direction; inactive = score below 0.9.

Experiments:
[1] = ATG_TAL_CIS: Attagene CIS-FACTORIAL HepG2 Assay for human TAL Basal Promoter (AID 2282966; active = hit-call score of the fitted dose curve at least 0.9, where 1 is the maximum; inactive = score below 0.9;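 also: background control endpoint measuring basal TAL promoter reporter mRNA not a specific factor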); conditions: HepG2 Attagene cis-factorial TAL promoter reporter; actives raise or lower the signal
How it was run: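 HepG2, transient MRTU transfection, 24 h compound exposure; RNA → oligo(dT) RT → PCR → 6-FAM primer extension → HpaI digest → CE fluorescence. Bidirectional curve fit vs DMSO. Background-control readout.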

[2] = ATG_TGFb_CIS: Attagene CIS-FACTORIAL HepG2 Assay for human Transforming Growth Factor (TGF) (AID 2282967; active = hit-call score of the fitted dose curve at least 0.9, where 1 is the maximum; inactive = score below 0.9); conditions: HepG2 Attagene CIS TGFb reporter, mRNA transcription; actives raise or lower the signal
How it was run: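 Endogenous TGFB1-linked transcription factor activity read as reporter mRNA via RT-PCR and capillary electrophoresis, 24 h after dosing transiently transfected HepG2 cells. Gain or loss of signal fitted relative to DMSO.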

[3] = ATG_VDRE_CIS: Attagene CIS-FACTORIAL HepG2 Assay for human Vitamin D Receptor Element (VDRE) (AID 2282968; active = hit-call score of the fitted dose curve at least 0.9, where 1 is the maximum; inactive = score below 0.9); conditions: HepG2 VDRE cis-reporter transcription, actives raise or lower the signal
How it was run: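 Measures endogenous factor activity through cis-element-driven reporter transcripts in transiently transfected HepG2. Cells are treated 24 h; reporter mRNA is quantified by RT-PCR and capillary electrophoresis; fitting is bidirectional.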

[4] = target: Estrogen receptor (Homo sapiens) (UniProt P03372); experiment: ATG_ERa_TRANS: Attagene TRANS-FACTORIAL HepG2 Assay for human Estrogen Receptor alpha (ERa) (AID 2282970); conditions: HepG2 Attagene TRANS ERa GAL4 reporter, mRNA
Sequence of Estrogen receptor (Homo sapiens) (P03372 whole entry, looked up, the tested form may be a part): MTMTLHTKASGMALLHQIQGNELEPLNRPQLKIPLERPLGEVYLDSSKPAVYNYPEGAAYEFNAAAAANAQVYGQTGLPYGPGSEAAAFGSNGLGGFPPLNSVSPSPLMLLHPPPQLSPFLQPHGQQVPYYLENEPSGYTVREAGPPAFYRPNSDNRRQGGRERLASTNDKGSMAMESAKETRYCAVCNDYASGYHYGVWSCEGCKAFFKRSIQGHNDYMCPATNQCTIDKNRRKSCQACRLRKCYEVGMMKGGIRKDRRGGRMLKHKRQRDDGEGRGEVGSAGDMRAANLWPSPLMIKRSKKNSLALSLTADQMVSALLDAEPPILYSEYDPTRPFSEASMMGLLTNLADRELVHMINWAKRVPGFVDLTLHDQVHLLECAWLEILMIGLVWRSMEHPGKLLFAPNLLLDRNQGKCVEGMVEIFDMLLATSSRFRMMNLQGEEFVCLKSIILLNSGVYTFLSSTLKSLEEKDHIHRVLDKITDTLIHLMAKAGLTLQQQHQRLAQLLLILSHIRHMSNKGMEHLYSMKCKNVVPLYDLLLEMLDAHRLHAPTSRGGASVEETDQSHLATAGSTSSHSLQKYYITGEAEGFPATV
How it was run: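 Reporter mRNA induction after 24 hours, detected by fluorescent RT-PCR and capillary electrophoresis, gives the read-out. Cells are HepG2 transiently transfected with GAL4-UAS reporter transcription units responding to chimeric NR-Gal4. Activity is taken as gain of signal over DMSO baseline.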

[5] = target: X-box-binding protein 1 (Homo sapiens) (UniProt P17861); experiment: ATG_Xbp1_CIS: Attagene CIS-FACTORIAL HepG2 Assay for human X-box Binding Protein 1 (XBP1) (AID 2282972; active = hit-call score of the fitted dose curve at least 0.9, where 1 is the maximum; inactive = score below 0.9); conditions: HepG2 XBP1 cis-element reporter, Attagene multiplex; actives raise or lower the signal
Sequence of X-box-binding protein 1 (Homo sapiens) (P17861 whole entry, looked up): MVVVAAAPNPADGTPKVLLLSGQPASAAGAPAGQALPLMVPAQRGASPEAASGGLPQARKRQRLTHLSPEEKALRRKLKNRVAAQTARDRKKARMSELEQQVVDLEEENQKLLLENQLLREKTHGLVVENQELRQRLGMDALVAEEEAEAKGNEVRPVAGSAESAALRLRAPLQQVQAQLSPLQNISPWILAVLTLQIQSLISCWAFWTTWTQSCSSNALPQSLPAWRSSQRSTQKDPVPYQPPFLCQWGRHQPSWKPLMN
How it was run: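 Changes in reporter transcript abundance, read by RT-PCR and capillary electrophoresis, reflect endogenous transcription factor activity. Transfected HepG2 cells received compound for 24 hours; DMSO defined baseline for bidirectional analysis.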

[6] = ATG_GAL4_TRANS: Attagene TRANS-FACTORIAL HepG2 Assay for GAL4 (Internal Marker) (AID 2282976); conditions: HepG2 Attagene TRANS GAL4 internal marker reporter
How it was run: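 RT-PCR/capillary electrophoresis readout of reporter mRNA. HepG2, transient MRTU transfection (GAL4-UAS reporters), 24 h compound exposure. Background-control endpoint, positive direction vs DMSO baseline.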

[7] = target: Glucocorticoid receptor (Homo sapiens) (UniProt P04150); experiment: ATG_GR_TRANS: Attagene TRANS-FACTORIAL HepG2 Assay for human Glucocorticoid Receptor (GR) (AID 2282978); conditions: HepG2 Attagene TRANS GR reporter, mRNA transcription;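 also: activators score as hits since higher reporter transcript over DMSO is fitted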
Sequence of Glucocorticoid receptor (Homo sapiens) (P04150 whole entry, looked up, the tested form may be a part): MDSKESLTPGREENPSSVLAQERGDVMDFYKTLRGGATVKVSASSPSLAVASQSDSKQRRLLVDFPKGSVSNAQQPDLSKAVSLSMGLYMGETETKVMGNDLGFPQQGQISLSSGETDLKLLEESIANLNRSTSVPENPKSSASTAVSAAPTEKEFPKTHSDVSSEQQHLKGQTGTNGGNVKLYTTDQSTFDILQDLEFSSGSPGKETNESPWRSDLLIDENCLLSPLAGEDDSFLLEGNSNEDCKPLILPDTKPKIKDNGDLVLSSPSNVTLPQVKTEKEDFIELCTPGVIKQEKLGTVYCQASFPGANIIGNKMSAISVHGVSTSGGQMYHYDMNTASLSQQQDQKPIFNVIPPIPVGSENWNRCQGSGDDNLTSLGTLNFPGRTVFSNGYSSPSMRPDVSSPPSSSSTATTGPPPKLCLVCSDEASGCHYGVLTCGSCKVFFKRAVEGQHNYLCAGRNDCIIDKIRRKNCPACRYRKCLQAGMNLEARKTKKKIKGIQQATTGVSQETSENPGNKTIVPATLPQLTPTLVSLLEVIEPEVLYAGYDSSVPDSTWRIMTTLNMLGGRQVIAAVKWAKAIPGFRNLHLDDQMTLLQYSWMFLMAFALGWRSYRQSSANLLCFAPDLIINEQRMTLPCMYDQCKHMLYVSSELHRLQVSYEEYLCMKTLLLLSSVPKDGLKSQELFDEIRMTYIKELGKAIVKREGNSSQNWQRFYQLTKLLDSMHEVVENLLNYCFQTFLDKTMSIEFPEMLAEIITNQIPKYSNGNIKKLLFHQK
How it was run: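 Exogenous NR-GAL4 fusion activity was assessed through induced GAL4-UAS reporter transcripts in transfected human HepG2 cells, quantified after 24 h by RT-PCR and fluorescent capillary electrophoresis with DMSO as baseline.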

[8] = target: Bile acid receptor (Homo sapiens) (UniProt Q96RI1); experiment: ATG_FXR_TRANS: Attagene TRANS-FACTORIAL HepG2 Assay for Farnesoid X Receptor (FXR) (AID 2282979); conditions: HepG2 Attagene TRANS FXR-GAL4 reporter transcription;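 also: hits raise reporter mRNA above DMSO so AC50 marks FXR activation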
Sequence of Bile acid receptor (Homo sapiens) (Q96RI1 whole entry, looked up, the tested form may be a part): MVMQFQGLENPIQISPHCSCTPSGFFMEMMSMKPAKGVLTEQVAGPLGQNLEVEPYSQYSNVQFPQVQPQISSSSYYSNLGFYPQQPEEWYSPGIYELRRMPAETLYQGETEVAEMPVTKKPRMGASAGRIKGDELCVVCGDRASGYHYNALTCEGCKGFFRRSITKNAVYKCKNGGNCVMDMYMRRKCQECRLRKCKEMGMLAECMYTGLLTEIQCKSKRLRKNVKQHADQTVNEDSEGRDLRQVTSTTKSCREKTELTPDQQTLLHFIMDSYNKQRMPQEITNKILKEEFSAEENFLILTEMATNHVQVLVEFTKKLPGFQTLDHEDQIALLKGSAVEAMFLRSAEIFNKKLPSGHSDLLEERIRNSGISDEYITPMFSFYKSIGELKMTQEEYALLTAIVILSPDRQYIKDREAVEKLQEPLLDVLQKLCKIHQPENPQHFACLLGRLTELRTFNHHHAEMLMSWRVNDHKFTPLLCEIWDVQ
How it was run: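 Read-out: fluorescent reporter transcripts quantified by capillary electrophoresis after RT-PCR of total RNA. Source cells were HepG2 transiently carrying chimeric NR-GAL4 plus GAL4-UAS reporter units, dosed 24 h. Activity fitted upward relative to DMSO baseline.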

[9] = ATG_M_06_TRANS: Attagene TRANS-FACTORIAL HepG2 Assay for M06 Transcription Factor (Internal Marker) (AID 2282983); conditions: HepG2 Attagene TRANS M06 internal marker reporter
How it was run: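 Read-out: fluorescent reporter cDNA fragments resolved by capillary electrophoresis after RT-PCR and HpaI cut. Source cells were HepG2 carrying transfected multi-reporter GAL4 constructs, dosed 24 h. Increase over DMSO control analysed.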

[10] = target: Oxysterols receptor LXR-beta (Homo sapiens) (UniProt P55055); experiment: ATG_LXRb_TRANS: Attagene TRANS-FACTORIAL HepG2 Assay for human Liver X Receptor beta (LXRb) (AID 2282981); conditions: HepG2 Attagene TRANS GAL4-LXRb reporter, mRNA
Sequence of Oxysterols receptor LXR-beta (Homo sapiens) (P55055 whole entry, looked up, the tested form may be a part): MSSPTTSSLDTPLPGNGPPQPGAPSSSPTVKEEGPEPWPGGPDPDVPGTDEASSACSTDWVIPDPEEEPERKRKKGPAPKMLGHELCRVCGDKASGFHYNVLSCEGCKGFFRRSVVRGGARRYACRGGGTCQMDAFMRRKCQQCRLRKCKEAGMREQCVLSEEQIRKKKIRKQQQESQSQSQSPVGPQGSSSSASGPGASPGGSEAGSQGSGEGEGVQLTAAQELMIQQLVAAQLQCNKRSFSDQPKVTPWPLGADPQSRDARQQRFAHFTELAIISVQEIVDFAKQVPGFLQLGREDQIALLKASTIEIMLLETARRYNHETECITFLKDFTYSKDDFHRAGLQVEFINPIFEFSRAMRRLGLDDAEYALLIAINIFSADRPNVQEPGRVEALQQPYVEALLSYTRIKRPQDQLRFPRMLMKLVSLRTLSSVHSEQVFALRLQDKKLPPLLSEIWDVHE
How it was run: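 After 24 h of chemical treatment, transfected HepG2 cells yield total RNA; reporter cDNA is PCR-amplified, FAM-labelled, HpaI-cut and run on capillary electrophoresis. Signal reflects chimeric LXRb-Gal4 activity on GAL4-UAS reporters.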

[11] = target: Hepatocyte nuclear factor 4-alpha (Homo sapiens) (UniProt P41235); experiment: ATG_HNF4a_TRANS: Attagene TRANS-FACTORIAL HepG2 Assay for human Hepatocyte Nuclear Factor 4 alpha (HNF4a) (AID 2282982); conditions: HepG2 HNF4a transactivation reporter, mRNA readout
Sequence of Hepatocyte nuclear factor 4-alpha (Homo sapiens) (P41235 whole entry, looked up): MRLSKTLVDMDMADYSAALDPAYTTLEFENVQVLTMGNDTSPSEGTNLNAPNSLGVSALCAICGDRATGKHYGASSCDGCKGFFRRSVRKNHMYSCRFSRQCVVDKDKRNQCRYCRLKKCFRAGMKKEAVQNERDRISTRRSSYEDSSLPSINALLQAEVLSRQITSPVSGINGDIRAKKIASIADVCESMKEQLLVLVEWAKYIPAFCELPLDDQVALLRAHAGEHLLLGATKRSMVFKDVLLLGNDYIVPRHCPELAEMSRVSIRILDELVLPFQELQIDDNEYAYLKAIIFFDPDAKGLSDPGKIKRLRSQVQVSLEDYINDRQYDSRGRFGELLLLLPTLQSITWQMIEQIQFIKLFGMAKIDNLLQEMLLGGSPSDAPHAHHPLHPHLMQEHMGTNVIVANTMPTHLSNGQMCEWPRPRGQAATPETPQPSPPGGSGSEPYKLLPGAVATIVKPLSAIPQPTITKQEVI
How it was run: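 Multiplexed reporter assay: transfected HepG2, 24 h exposure, total RNA → oligo(dT) RT → PCR → 6-FAM extension → HpaI digest → CE fluorescence. DMSO = negative control.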

[12] = target: Nuclear receptor subfamily 4 group A member 2 (Homo sapiens) (UniProt P43354); experiment: ATG_NURR1_TRANS: Attagene TRANS-FACTORIAL HepG2 Assay for human Nuclear Receptor Related Protein 1 (NURR1) (AID 2282985); conditions: HepG2 Attagene TRANS reporter, mRNA readout
Sequence of Nuclear receptor subfamily 4 group A member 2 (Homo sapiens) (P43354 whole entry, looked up, the tested form may be a part): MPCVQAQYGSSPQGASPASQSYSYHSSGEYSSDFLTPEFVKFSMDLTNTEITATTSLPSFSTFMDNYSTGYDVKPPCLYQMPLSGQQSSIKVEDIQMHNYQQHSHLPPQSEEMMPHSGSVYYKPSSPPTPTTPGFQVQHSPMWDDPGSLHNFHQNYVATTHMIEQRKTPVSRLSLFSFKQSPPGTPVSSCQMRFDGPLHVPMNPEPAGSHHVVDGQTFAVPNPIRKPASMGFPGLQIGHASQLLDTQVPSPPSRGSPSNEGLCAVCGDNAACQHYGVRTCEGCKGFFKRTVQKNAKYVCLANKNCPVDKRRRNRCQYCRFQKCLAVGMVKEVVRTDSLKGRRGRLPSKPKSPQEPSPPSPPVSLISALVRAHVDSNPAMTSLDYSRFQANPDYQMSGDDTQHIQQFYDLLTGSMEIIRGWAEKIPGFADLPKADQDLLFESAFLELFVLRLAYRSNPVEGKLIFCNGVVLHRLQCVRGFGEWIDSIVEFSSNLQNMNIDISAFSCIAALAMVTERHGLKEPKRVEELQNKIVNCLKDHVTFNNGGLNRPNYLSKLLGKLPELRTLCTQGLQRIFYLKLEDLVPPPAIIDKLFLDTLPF
How it was run: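 Measures transcriptional activation by an exogenous NR-Gal4 chimera in transfected HepG2 liver cells. After 24 h, reporter RNA is reverse-transcribed, amplified and resolved by capillary electrophoresis; DMSO defines baseline.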

[13] = target: Nuclear receptor subfamily 1 group I member 3 (Homo sapiens) (UniProt Q14994); experiment: ATG_CAR_TRANS: Attagene TRANS-FACTORIAL HepG2 Assay for human Constitutive Androstane Receptor (CAR) (AID 2282969); conditions: HepG2 Attagene TRANS-FACTORIAL CAR reporter;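 also: activators raise reporter mRNA above DMSO so AC50 marks induction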
Sequence of Nuclear receptor subfamily 1 group I member 3 (Homo sapiens) (Q14994 whole entry, looked up, the tested form may be a part): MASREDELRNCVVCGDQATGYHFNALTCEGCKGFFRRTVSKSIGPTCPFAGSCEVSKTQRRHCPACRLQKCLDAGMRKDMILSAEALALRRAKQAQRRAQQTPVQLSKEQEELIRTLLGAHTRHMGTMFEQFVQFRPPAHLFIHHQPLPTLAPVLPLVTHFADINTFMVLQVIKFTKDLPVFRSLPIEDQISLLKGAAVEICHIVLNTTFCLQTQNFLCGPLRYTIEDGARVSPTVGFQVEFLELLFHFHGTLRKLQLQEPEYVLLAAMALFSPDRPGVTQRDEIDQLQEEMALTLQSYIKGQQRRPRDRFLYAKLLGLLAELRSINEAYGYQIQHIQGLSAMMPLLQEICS
How it was run: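 Signal is reporter mRNA induction relative to DMSO, measured 24 h after dosing by RT-PCR with fluorescent primer extension and capillary electrophoresis. Human HepG2 liver cells carried transiently transfected chimeric NR-Gal4/GAL4-UAS reporter constructs.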

[14] = target: Androgen receptor (Homo sapiens) (UniProt P10275); experiment: ATG_AR_TRANS: Attagene TRANS-FACTORIAL HepG2 Assay for human Androgen Receptor (AR) (AID 2282973); conditions: HepG2 Attagene TRANS-FACTORIAL AR reporter transcription
How it was run: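 Readout is reporter transcript abundance, quantified by fluorescent RT-PCR products separated on capillary electrophoresis. Human HepG2 liver cells carried transiently transfected NR-Gal4 chimera plus GAL4-UAS reporter constructs and were dosed for 24 h; activity scored upward versus DMSO.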

[15] = target: Estrogen-related receptor gamma (Homo sapiens) (UniProt P62508); experiment: ATG_ERRg_TRANS: Attagene TRANS-FACTORIAL HepG2 Assay for human Estrogen-Related Receptor gamma (ERRg) (AID 2282977); conditions: HepG2 Attagene TRANS reporter, ERRg transactivation;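 also: hits increase reporter signal over DMSO so potencies reflect activators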
Sequence of Estrogen-related receptor gamma (Homo sapiens) (P62508 whole entry, looked up, the tested form may be a part): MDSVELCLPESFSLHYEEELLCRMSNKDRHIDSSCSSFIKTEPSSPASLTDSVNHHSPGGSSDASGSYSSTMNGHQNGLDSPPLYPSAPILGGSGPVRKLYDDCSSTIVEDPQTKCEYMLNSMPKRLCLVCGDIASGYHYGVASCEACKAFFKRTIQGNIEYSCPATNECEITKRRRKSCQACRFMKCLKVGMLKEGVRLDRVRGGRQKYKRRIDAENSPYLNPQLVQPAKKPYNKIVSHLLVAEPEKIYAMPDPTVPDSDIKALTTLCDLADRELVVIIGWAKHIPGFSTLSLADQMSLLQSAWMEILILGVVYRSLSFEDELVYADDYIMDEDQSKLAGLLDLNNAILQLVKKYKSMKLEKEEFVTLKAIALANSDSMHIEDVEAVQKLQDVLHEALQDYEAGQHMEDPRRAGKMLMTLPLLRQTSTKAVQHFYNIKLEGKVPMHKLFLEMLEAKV
How it was run: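 Readout: fluorescent reporter-mRNA fragments resolved by capillary electrophoresis after RT-PCR and HpaI cut. Cells: transiently transfected HepG2 carrying GAL4-UAS reporters driven by exogenous NR-Gal4 chimeras, dosed 24 h. Activity fitted upward relative to DMSO baseline.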

[16] = target: Oxysterols receptor LXR-alpha (Homo sapiens) (UniProt Q13133); experiment: ATG_LXRa_TRANS: Attagene TRANS-FACTORIAL HepG2 Assay for human Liver X Receptor alpha (LXRa) (AID 2282980); conditions: HepG2 Attagene TRANS reporter, LXRa transactivation
Sequence of Oxysterols receptor LXR-alpha (Homo sapiens) (Q13133 whole entry, looked up, the tested form may be a part): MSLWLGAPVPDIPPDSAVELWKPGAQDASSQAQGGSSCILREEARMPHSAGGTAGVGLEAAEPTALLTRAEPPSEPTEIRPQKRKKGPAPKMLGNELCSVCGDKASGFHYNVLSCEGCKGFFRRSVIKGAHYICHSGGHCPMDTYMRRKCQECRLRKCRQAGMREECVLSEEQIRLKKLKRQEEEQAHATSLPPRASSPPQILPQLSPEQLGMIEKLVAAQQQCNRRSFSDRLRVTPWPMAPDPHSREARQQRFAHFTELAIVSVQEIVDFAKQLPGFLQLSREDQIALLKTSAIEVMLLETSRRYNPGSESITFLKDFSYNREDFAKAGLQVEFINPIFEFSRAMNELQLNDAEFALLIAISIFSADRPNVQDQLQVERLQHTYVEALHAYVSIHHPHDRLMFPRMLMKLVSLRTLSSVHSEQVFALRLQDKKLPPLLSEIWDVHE
How it was run: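 Read-out: reporter transcript levels by RT-PCR plus capillary electrophoresis, fluorescence intensity. Transiently transfected HepG2, exogenous NR-GAL4 chimera, GAL4-UAS reporters; 24 h compound exposure. Activity = increase over DMSO negative control.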

[17] = ATG_M_19_TRANS: Attagene TRANS-FACTORIAL HepG2 Assay for M19 Transcription Factor (Internal Marker) (AID 2282974); conditions: HepG2 Attagene TRANS-FACTORIAL M19 internal marker reporter
How it was run: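 Using RT-PCR and capillary electrophoresis, reporter mRNA from transiently transfected human HepG2 cells was quantified following 24 h exposure; activity was fitted in the positive direction against DMSO.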

[18] = ATG_M_32_TRANS: Attagene TRANS-FACTORIAL HepG2 Assay for M32 Transcription Factor (Internal Marker) (AID 2282984); conditions: HepG2 Attagene TRANS M32 internal marker reporter;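 also: transcript level of a background control reporter unit measured by RT-PCR and capillary electrophoresis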
How it was run: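 Cell-based TRANS-format assay in HepG2: exogenous chimeric GAL4 reporter units transiently expressed, compounds applied 24 h. Reporter mRNA detected by RT-PCR plus capillary electrophoresis; this readout is an internal background marker.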

Measured: AC50

CC1=C2C[C@H]3[C@@H](CC=C4C[C@@H](O)CC[C@@]43C)[C@@H]2CC[C@]12O[C@@H]1C[C@H](C)CN[C@H]1[C@H]2C
inactive: [1] | [2] | [3] | [4] | [5] | [6] | [7] | [8] | [9]

CCCCCCCCCC[N+](C)(C)CCCCCCCCCC
active: [3] 8.67 µM
inactive: [1] | [2] | [4] | [5] | [8] | [10] | [11] | [9] | [12]

CCCCCCOC(=O)c1ccccc1C(=O)OCCCCCC
inactive: [1] | [2] | [13] | [4] | [5] | [6] | [7] | [9] | [12]

C=CC(=O)NCNC(=O)C=C
inactive: [1] | [2] | [3] | [5] | [14] | [10] | [9] | [12]

Oc1ccc(Cl)cc1Cl
inactive: [1] | [2] | [3] | [5] | [15] | [8] | [16] | [10] | [11] | [9] | [12]
active: [4] 64 µM

Nn1cnnc1
active: [4] 26 µM
inactive: [1] | [2] | [3] | [5] | [7] | [16] | [10] | [9]

NS(=O)(=O)C(F)(F)C(F)(F)C(F)(F)C(F)(F)C(F)(F)C(F)(F)C(F)(F)C(F)(F)F
inactive: [1] | [2] | [13] | [17] | [7] | [8] | [16] | [10] | [11] | [9] | [12]
active: [4] 25.8 µM and 7.34 µM and 5.15 µM | [5] 41.7 µM and 39.9 µM and 50 µM

C1CC2OC2CC1C1CO1 (configuration not stated)
inactive: [1] | [2] | [3] | [5] | [17] | [8] | [18]
